# TR SRC2 fluor cs = Total Fluorescence Counterscreen for Inhibitors of the Interaction of Thyroid Hormone Receptor and Steroid Receptor Coregulator 2; TRb/SRC2 Texas Red total fluorescence interference; Potency, µM (doses to about 106 µM), for the others: at the highest dose fluorescence change, negative = quenching; hit rate 0.29% among 280,000; AID 1479, 2009; active means well fitted curve in either direction with a large enough effect; inconclusive means small, poorly fitted or top-dose-only effect
#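 Flags fluorescent or light-absorbing compounds by total fluorescence, S + 2P, at 555 nm excitation and 632 nm emission. Mixture: 20 nM Texas Red SRC2 peptide, 0.6 uM human TRb LBD, 1 uM T3, 5% DMSO; compound exposure 5 h at ambient temperature.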
# TRb SRC2 PPI = qHTS for Inhibitors of the Interaction of Thyroid Hormone Receptor and Steroid Receptor Coregulator 2; TRbeta-SRC2 peptide binding, fluorescence polarization; receptor liganded with 1 µM T3; AID 1469, 2008; hit rate 0.065% among 280,000; Thyroid hormone receptor beta (Homo sapiens), P10828; Potency, µM (doses to about 106 µM), for inactives: at the top dose activity change, negative = inhibition, actives largely listed as inhibitors;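 further: plate controls were bound peptide for no effect and peptide without receptor for full effect; nearly all actives have a fitted effect of over 50% in size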
# Target sequence (P10828 whole entry, looked up): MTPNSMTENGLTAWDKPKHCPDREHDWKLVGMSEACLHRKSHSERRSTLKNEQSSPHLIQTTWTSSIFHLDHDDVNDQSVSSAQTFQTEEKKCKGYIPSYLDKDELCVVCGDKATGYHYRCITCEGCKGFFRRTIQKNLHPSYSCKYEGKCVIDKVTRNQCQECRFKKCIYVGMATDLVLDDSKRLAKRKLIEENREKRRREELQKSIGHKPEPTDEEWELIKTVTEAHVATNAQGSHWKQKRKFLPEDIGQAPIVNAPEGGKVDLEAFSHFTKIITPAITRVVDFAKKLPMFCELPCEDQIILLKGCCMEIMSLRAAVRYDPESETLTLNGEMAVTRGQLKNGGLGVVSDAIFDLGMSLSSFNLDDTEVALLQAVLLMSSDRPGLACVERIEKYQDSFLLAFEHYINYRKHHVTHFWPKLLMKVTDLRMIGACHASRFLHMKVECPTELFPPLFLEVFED
#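 Decrease in fluorescence polarization of 20 nM Texas Red SRC2 coactivator peptide flagged inhibition of its binding to 0.6 uM TRb LBD; 1 uM T3 included, incubation 5 hr, ex 555/em 632 nm.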
# Tau fibril ThT = qHTS for Inhibitors of Tau Fibril Formation, Thioflavin T Binding | Microtubule-associated protein tau (Homo sapiens), P10636 | recombinant tau K18 P301L, heparin-induced fibrillization, ThT fluorescence | Potency, µM (top dose mostly 57.4 µM), for inactives: at the highest dose activity, negative = inhibition, hits mostly inhibitors | hit rate 2.1% among 270,000 | AID 1460, 2008; further: nearly all actives have a fitted effect of over 55% in size
# Target sequence (P10636 561-689 P618L limits assumed): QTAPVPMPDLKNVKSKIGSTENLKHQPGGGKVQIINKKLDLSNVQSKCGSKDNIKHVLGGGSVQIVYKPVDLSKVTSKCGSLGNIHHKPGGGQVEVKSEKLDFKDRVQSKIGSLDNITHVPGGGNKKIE
#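 Using a mix of unlabeled (15 uM) and Alexa 594-labeled (0.24 uM) tau K18 P301L, heparin-triggered fibrillization over 6 hr at 37 C was scored by ThT fluorescence.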
# RGS12 GoLoco inh = qHTS Assay for Inhibitors of RGS12 GoLoco Motif Activity (Red Fluorophore); AID 880, 2007; Potency, µM (top dose mostly 61.6 µM), for inactives: at the top dose activity, negative = inhibition, hits mostly inhibitors; Gai1:RGS12 GoLoco peptide FP, rhodamine, 10 min; Guanine nucleotide-binding protein G(i) subunit alpha-1 (Homo sapiens), P63096; hit rate 0.44% among 230,000; active means well fitted inhibition curve with a large enough effect, not every such curve was filed as active; inactive means no such curve, though single readings can be large or run the other way; further: nearly all actives have a fitted effect of over 30% in size
# Tau fluor cs = Counterscreen qHTS for Inhibitors of Tau Fibril Formation, Fluorescence Polarization | tau K18 P301L Alexa594 fluorescence, heparin fibrillization | Potency, µM (top dose mostly 57.7 µM), inactives show top-dose activity change, negative = decrease | hit rate 0.93% among 280,000; further: nearly all actives have a fitted effect of over 55% in size
#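 Human K18 P301L tau (15 uM unlabeled plus 0.24 uM Alexa 594-labeled, final) in 100 mM sodium acetate pH 7 was mixed with compound and 20 uM heparin and incubated 6 hr at 37 C.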
# Tau FP inhib = qHTS for Inhibitors of Tau Fibril Formation, Fluorescence Polarization. Microtubule-associated protein tau (Homo sapiens), P10636. K18 P301L tau heparin fibrillization, Alexa594 FP, 6 h. Potency, µM (doses to about 57.7 µM), for inactives: top-dose activity, negative = inhibition, most hits filed as inhibitors. hit rate 0.39% among 280,000. AID 1468, 2008; further: nearly all actives have a fitted effect of over 55% in size
#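 Heparin (20 uM) drove fibril formation of recombinant tau K18 P301L, 15 uM unlabeled with 0.24 uM Alexa 594 label, for 6 hr at 37 C in 100 mM sodium acetate pH 7. Fluorescence polarization (555/632 nm) read 1 hr after 30 uM ThT.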
# An asterisk follows results filed as active; ? = inconclusive; · = no result given; [ ] = another dose, or the depositor's remark. A selection: hits, their analogues and other compounds. The true share with any hit is near 3.2%. Unless noted, the call rests on the fitted dose curve; in most records, active means well fitted curve in the direction sought with a large enough effect; inconclusive means small, poorly fitted or top-dose-only effect, or another doubt; inactive means no such curve, though single readings can be large; an effect the other way counts as inactive or inconclusive. Unless noted, on the % scale 0 is the no-effect control and ±100 the full control effect; potency means the concentration at half of the fitted maximal effect.
SMILES,TR SRC2 fluor cs,TRb SRC2 PPI,Tau fibril ThT,RGS12 GoLoco inh,Tau fluor cs,Tau FP inhib
O=C(O)C1C2CCC(O2)C1C(=O)Nc1ccc(O)cc1 (stereo unspecified),-6.4%,1.7%,11.7%,15.8µM*,-7.7%,5.9%
NC(N)=N/N=C(/c1ccccc1)c1ccc(O)cc1O,·,·,·,5.0%[14.2 µM],·,·
Cc1ccsc1/C=C1/C(=O)NN(c2ccccc2)C1=O,-4.1%,-0.1%,?,-3.7%,-28.9%,7.8%
N#C/C(=C/c1ccc(N2CCCCC2)o1)c1cccc(F)c1,8.1%,-4.8%,12.6µM*,57.8%,?,?
COC(=O)CCC(=O)OC1(C)C(=O)C2=CN(CCCOC(C)C)C(c3ccc(OC)cc3)=CC2=C(Br)C1=O (stereo unspecified),8.9%,5.4%,15.8µM*,23.9%,-15.7%,?
COCCNC(=O)COc1ccc(OCCNC[C@H](O)COc2ccccc2)cc1,-0.2%,-1.5%,3.1%,-2.8%,-0.2%,5.8%
Cc1c(/C=N/Nc2ccc([N+](=O)[O-])cn2)c2ccccc2n1Cc1ccccc1,0.8%,1.4%,?,14.7%,?,8.2%
CC#CCN1c2ccccc2[C@]23C[C@@H](C(=O)OC)N(S(=O)(=O)c4cccs4)C2=NC(C(=O)OC)=C(C(=O)OC)[C@H]13,-0.5%[11.2 µM],5.4%[11.2 µM],4.4%[11.5 µM],-3.9%[14.2 µM],-5.0%[11.6 µM],3.7%[11.6 µM]
Cc1ccc(S(=O)(=O)Nc2ccc(N=Nc3ccc(O)cc3)cc2)cc1,-1.4%,1.5%,14.1µM*,3.7%,17.8µM*[quencher],?
O=C(NN1C(=O)/C(=C/c2cccs2)SC1=S)c1ccncc1,-1.8%,-5.1%,?,3.4%,-22.8%,-9.1%
Cc1cc(C(=O)COC(=O)c2ccccc2Br)c(C)n1CC1CCCO1 (stereo unspecified),-0.4%,2.7%,-16.2%,5.2%,-24.1%,6.0%
CN(C)/C=C1/C(=O)N(c2ccc([N+](=O)[O-])cc2)N=C1c1ccccc1,-11.3%,8.5%,22.4µM*,3.3%,?,-11.0%
O=S(=O)(Nc1cccc(-c2ccc(N3CCCCC3)nn2)c1)c1ccc(F)cc1F,-7.4%,2.9%,?,·,-23.6%,8.6%
COC(=O)C1=C(C)N=C2SCCC(=O)N2C1c1ccc(OCc2ccccc2)c(OC)c1 (stereo unspecified),2.5%,-0.2%,-14.1%,·,-16.0%,5.4%
Cc1ccccc1N1C(=O)C(Cl)=C(N2CCCCCC2)C1=O,-4.3%,1.3%,?,11.1%,-25.3%,?
CC1=NN(c2ccc([N+](=O)[O-])cc2)C(=O)/C1=C\N(C)C,-4.1%,3.8%,12.6µM*,2.3%,-23.9%,0.8%
COc1ccc(N2CSC3=C(C#N)C(c4cc(OC)ccc4OC)CC(=O)N3C2)c(OC)c1 (stereo unspecified),1.4%,-4.6%,12.6µM*,-13.4%,?,28.2µM*
CC(C)=NNc1nc(-c2ccc(N3C(=O)CCC3=O)cc2)cs1,-1.4%,-6.5%,17.8µM*,7.6%,?,?
O=C1C(Cl)=C(Sc2nnc3c4ccccc4c4ccccc4c3n2)C(=O)c2ccccc21,·,·,·,-6.8%[14.2 µM],·,·
COC1(OC)N=C(N)C2(C#N)C(c3ccc(C)cc3)C12C#N (stereo unspecified),0.5%,2.6%,-13.0%,-8.9%,-9.4%,-6.5%
COc1ccc(NC(=O)C(C)n2nnc3sc(-c4ccccc4)cc3c2=O)cc1Cl (stereo unspecified),0.3%,-4.4%,14.1µM*,·,?,?
O=C(Nc1ccc(-c2csc(Nc3cccc(C(F)(F)F)c3)n2)cc1)c1cc([N+](=O)[O-])cc(C(F)(F)F)c1,-0.3%,-7.0%,?,-5.8%,3.55µM*[quencher],8.8%
C/C(=N\Nc1ccc(C#N)cc1[N+](=O)[O-])c1ccc(O)cc1,-8.6%,2.4%,?,-1.7%,?,8.6%
COC(=O)c1ccc2nc(C)cc(Nc3ccc(N(C)C)cc3)c2c1,-5.0%,3.9%,?,-5.5%,?,-1.8%
COc1ccc(-c2nc(-c3cccc([N+](=O)[O-])c3O)cc(=O)o2)cc1OC,-1.8%,-6.1%,?,-10.4%,-11.8%,-14.2%
SMILES,TR SRC2 fluor cs,TRb SRC2 PPI,Tau fibril ThT,RGS12 GoLoco inh,Tau fluor cs,Tau FP inhib
O=C(NC1CCCCC1)c1c[nH]c2ccc(S(=O)(=O)Nc3ccccc3F)cc2c1=O,1.5%,0.0%,-10.8%,·,?,28.2µM*
O=C(NCc1nc(-c2ccc(C(F)(F)F)cc2)no1)Nc1ccc(OC(F)(F)F)cc1,-2.2%,-2.4%,·,8.7%,-15.2%,7.94µM*
COc1ccc(NC(=S)Nc2cccc([N+](=O)[O-])c2)cc1,-1.0%,-2.8%,-17.6%,-0.6%,-19.5%,5.8%
[N-]=[N+]=N[C@@H]1[C@H](O)[C@H](CO)O[C@@H]1n1cnc2c(N)ncnc21,·,·,·,4.3%[14.2 µM],·,·
O=C(/C=C/c1cccnc1)/C=C/c1cccnc1,-0.3%,1.1%,4.47µM*,-27.3%,-25.8%,?
CCCCCCCCCCCCCCC[C@@H](O)[C@H](CO)NC(=O)CCCCCCC,0.1%,2.2%,-4.6%,7.8%,-1.3%,-3.2%
CC(=O)C(C(C)=O)c1c(Cl)c(O)c(O)c2c(C(=O)c3ccccc3)coc12,-2.3%,3.8%,15.8µM*,-25.1%,?,?
CCNc1nc(N)nc(Cl)n1,-5.2%[201 µM],-4.3%[201 µM],·,·,·,·
CCOc1cc(/C=C/c2ccc3cccc([N+](=O)[O-])c3n2)ccc1OCC(=O)N(C)C,-7.2%,-15.1%,7.08µM*,2.3%,-23.5%,5.3%
COc1ccc(NC=O)c(C(=O)CCNC(C)=O)c1,-2.3%,-1.6%,·,·,·,·
COc1ccc(-c2cc(-c3c(O)c(OC)c4occc4c3OC)[nH]n2)cc1OC,-9.7%,-11.2%,11.2µM*,9.8%,14.1µM*[quencher],11.4%
COc1ccc(-c2oc3ccc(C)cc3c(=O)c2O)cc1OC,-1.6%,-4.7%,?,7.5%,-13.3%,-3.4%
Cc1ccc(Nc2nnc(-c3cc4c(ccc5ccccc54)oc3=O)s2)cc1,0.0316µM*[quencher],?,?,·,-7.4%,6.8%
Cc1ccc(NC(=O)Nc2ccc3nc(N4CCN(C)CC4)cc(C)c3c2)cc1C,-18.1%,-4.4%,8.91µM*,·,4.47µM*[quencher],3.3%
